The source made the active and inactive calls. How the source made its calls: active means hit-call score of the fitted dose curve at least 0.9, where 1 is the maximum; inactive means score below 0.9.

This experiment can be described thus: APR_HepG2_StressKinase_1hr: Apredica 1-hour HepG2 Assay for Stress Kinase (AID 2282906). To be noted: HepG2 stress kinase (phospho-c-Jun) imaging, actives raise or lower the signal. As for the experimental part: APR_HepG2_1hr is a cell-based, multiplexed-readout assay that uses HepG2, a human liver cell line, with measurements taken at 1 hour after chemical dosing in a 384-well plate.APR_HepG2_StressKinase_1hr is one of 10 assay component(s) measured or calculated from the APR_HepG2_1hr assay. It is designed to make measurements of enzyme activity, a form of enzyme reporter, as detected with fluorescence intensity signals by HCS Fluorescent Imaging technology.Data from the assay component APR_HepG2_StressKinase_1hr was analyzed into 1 assay endpoint. This assay endpoint, APR_HepG2_StressKinase_1hr, was analyzed with bidirectional fitting relative to DMSO as the negative control and baseline of activity. Using a type of enzyme reporter, measures of protein for gain or loss-of-signal activity can be used to understand the signaling at the pathway-level as they relate to the gene . Furthermore, this assay endpoint can be referred to as a primary readout, because this assay has produced multiple assay endpoints where this one serves a signaling function. To generalize the intended target to other relatable targets, this assay endpoint is annotated to the cell cycle intended target family, where the subfamily is stress response.
Cells were treated with dimethyl sulfoxide (DMSO) as a solvent control at a final concentration of 0.5% v/v or with compounds in DMSO with a resulting final DMSO concentration of 0.5% v/v. Compound treatment was done at concentrations of 0.39, 0.78, 1.56, 3.12, 6.24, 12.5, 25, 50, 100, and 200 uM in duplicate on each plate. Cells were treated with compounds for 1, 24, or 72 hr. Carbonyl […] m-chloro-phenylhydrazone (CCCP) and taxol were used as positive controls for mitochondrial function and cytoskeletal stability, respectively; DMSO served as the negative control for this experiment. Cells were fixed by the direct addition of 50 uL formaldehyde in Hank's Balanced Salt Solution (HBSS) to a final concentration of 3.7%. After incubation in the fixation medium for 30 min at room temperature (293-298 K), cells were rinsed twice with HBSS and treated with cell permeabilization buffer (16 uL of 0.5% Triton X-100) for 10 min at room temperature (293-298 K) before labeling. For mitochondrial membrane potential and mitochondrial measurements, pre-fixed cells were incubated with 50 uL of MitoTracker Red CMXRos (Invitrogen) at a concentration of 250 nM for 30 min before fixation. In the remaining cases, post-fixed cells were labeled by incubation with a multiplexed mixture of primary antibodies in HBSS for 60 min at room temperature (293-298 K) to detect immunoreactivity of c-Jun (1:500), phospho-histone H3 (1:100), phospho-histone H2A.x (1:200), p53 (1:400), alpha-tubulin (1:200) and Hoechst 33342 (2 ug/mL). Cells were labeled for multiplexed imaging on two separate plates: a) Hoechst 33342, MitoTracker Red, phospho-histone H3, and alpha-tubulin, and b) Hoechst 33342, phospho-histone H2A.x, and c-Jun. A final rinse with HBSS (50 uL) was performed before analysis. The primary and secondary antibodies for the proteins were phospho-histone H3 (rabbit anti-phospho-histone H3 and FITC-donkey anti-rabbit IgG), phospho-histone H2A.x (mouse anti-phospho-histone H2A.x and FITC-donkey anti-mouse IgG), c-Jun (rabbit anti-phospho-c-Jun and Cy3-donkey anti-rabbit IgG), p53 (sheep anti-p53 and Cy5-donkey anti-sheep IgG), alpha-tubulin (mouse anti-alpha-tubulin and Cy5-donkey anti-mouse IgG). These antibodies are available as the CellCiphr HepG2 assay kit (Millipore).Digital images of each well were captured using a Cellomics ArrayScan VTI (Thermo Scientific Cellomics) (0.8 NA objective, 0.63x optical coupler, and XF-93 filter set) at 20x magnification. The images were acquired using the autofocus feature of the ArrayScan instrument, which entails the following steps. First, the camera focuses on channel 1 (Hoechst 33342), where nuclei are identified. Second, a Z offset of 1 um is used for capturing mitochondria (MitoTracker Red). […]
In the case of `CCOP(=O)(NC(C)C)Oc1ccc(SC)c(C)c1` (stereo not given), the molecule was classed as inactive. The result for `CCOP(=S)(OCC)OC(Cl)C(Cl)(Cl)Cl` (stereo not given) reads “inactive”; that for `CC(C)[C@H](C(=O)O[C@H](C#N)c1cccc(Oc2ccccc2)c1)c1ccc(Cl)cc1`, “inactive”. With `C#CC(C)(C)NC(=O)c1cc(Cl)cc(Cl)c1` the entry was “inactive”; with `COc1ccc(C(=CC(=O)N2CCOCC2)c2ccc(Cl)cc2)cc1OC`, “inactive”; with `CCOP(=S)(OCC)SCCSCC`, “inactive”. For the molecule `CC(C)=CC1C(C(=O)OCN2C(=O)C3=C(CCCC3)C2=O)C1(C)C` (stereo not given), the outcome was inactive. `CCOC(=O)CC(SP(=O)(OC)OC)C(=O)OCC` (stereo not given): the outcome was inactive. For the molecule `CCC(=NOC/C=C/Cl)C1=C(O)CC(C2CCOCC2)CC1=O` (stereo not given), the molecule was classed as inactive. The result for `CN1COCN(Cc2cnc(Cl)s2)C1=N[N+](=O)[O-]` reads “inactive”. The result for `O=C(O)c1cc(Oc2ccc(C(F)(F)F)cc2Cl)ccc1[N+](=O)[O-]` reads “inactive”; that for `CC1=NNC(=O)N(/N=C/c2cccnc2)C1`, “inactive”. The result for `CCC(=O)Nc1ccc(Cl)c(Cl)c1` reads “inactive”; that for `S=C1NCCN1`, “inactive”. In the case of `CCOP(=O)(OCC)Oc1cc(C)nc(C(C)C)n1`, the molecule was classed as inactive. The result for `CCNc1nc(Cl)nc(NC(C)(C)C#N)n1` reads “inactive”; that for `CNC(=O)ON=C(SC)C(=O)N(C)C`, “inactive”; that for `CON=C(C(=O)OC)c1ccccc1CON=C(C)c1cccc(C(F)(F)F)c1`, “inactive”. With `CSc1nnc(C(C)(C)C)c(=O)n1N` the entry was “inactive”. The result for `CCC(CC)Nc1c([N+](=O)[O-])cc(C)c(C)c1[N+](=O)[O-]` reads “inactive”; that for `C[N+]1(C)CCCCC1`, “inactive”. Turning to `O=c1ccc(=O)[nH][nH]1`, the outcome was inactive. With `CCCCOC(=O)c1ccccc1C(=O)O` the entry was “inactive”.

In the case of `CCCCSP(=O)(SCCCC)SCCCC`, the molecule was classed as inactive.

For `COP(=O)(NC(C)=O)SC` (stereo not given), the outcome was inactive. With `C#CCC1=C(C)C(OC(=O)C2C(C=C(C)C)C2(C)C)CC1=O` (stereo not given) the entry was “inactive”; with `CCCSP(=O)(OCC)Oc1ccc(Br)cc1Cl` (stereo not given), “inactive”.

On to `N#CSCSC#N`, for which the molecule was called inactive. With `CCOC(=O)COc1cc(-c2nn(C)c(OC(F)F)c2Cl)c(F)cc1Cl` the entry was “inactive”; with `CC(C)N(C(=O)SCC(Cl)=C(Cl)Cl)C(C)C`, “inactive”; with `CN(C)C(=O)Nc1cccc(C(F)(F)F)c1`, “inactive”.

As for `Nc1c(Cl)cc([N+](=O)[O-])cc1Cl`, the outcome was inactive. The result for `CCOP(=S)(OCC)Oc1cc(C)nc(C(C)C)n1` reads “inactive”.

On to `CCc1cccc(CC)c1N(COC)C(=O)CCl`, for which the result was inactive. The result for `Nc1nc(N)nc(NC2CC2)n1` reads “inactive”. With `CCCCOC(=O)[C@@H](C)Oc1ccc(Oc2ccc(C#N)cc2F)cc1` the entry was “inactive”; with `COc1cc(OC)nc(Sc2cccc(Cl)c2C(=O)O)n1`, “inactive”; with `CCc1cnc(C2=NC(C)(C(C)C)C(=O)N2)c(C(=O)O)c1` (stereo not given), “inactive”. The result for `CC(Oc1cccc(Cl)c1)C(=O)O` (stereo not given) reads “inactive”; that for `CCOP(=S)(OCC)Oc1ccc2c(C)c(Cl)c(=O)oc2c1`, “inactive”.

The record behind these values is PubChem BioAssay (EPA / NIEHS).
